From PubChem BioAssay (Tox21)
Inconclusive results are not listed. Activity calls are given as the source filed them. The call rests on the fitted dose curve; in most records, active means well fitted inhibition curve with a large enough effect in the repeat runs; inconclusive means weak or mixed curves; inactive means no such curve, though single readings can be large or run the other way.
Potency means the concentration at half of the fitted maximal effect.

Each compound was assayed against Cytochrome P450 2C19 (Homo sapiens) (UniProt P33261) (assay: Cytochrome P450 Family 2 Subfamily C Member 19 (CYP2C19) small molecule antagonists: luciferase reporter qHTS assay (AID 1671197; further: nearly all actives have a fitted effect of over 65% in size)). Details: P450-Glo CYP2C19 enzyme, luciferin luminescence, 1 h; series mostly up to 115 µM.
Chain of Cytochrome P450 2C19 (Homo sapiens) (P33261 whole entry, looked up): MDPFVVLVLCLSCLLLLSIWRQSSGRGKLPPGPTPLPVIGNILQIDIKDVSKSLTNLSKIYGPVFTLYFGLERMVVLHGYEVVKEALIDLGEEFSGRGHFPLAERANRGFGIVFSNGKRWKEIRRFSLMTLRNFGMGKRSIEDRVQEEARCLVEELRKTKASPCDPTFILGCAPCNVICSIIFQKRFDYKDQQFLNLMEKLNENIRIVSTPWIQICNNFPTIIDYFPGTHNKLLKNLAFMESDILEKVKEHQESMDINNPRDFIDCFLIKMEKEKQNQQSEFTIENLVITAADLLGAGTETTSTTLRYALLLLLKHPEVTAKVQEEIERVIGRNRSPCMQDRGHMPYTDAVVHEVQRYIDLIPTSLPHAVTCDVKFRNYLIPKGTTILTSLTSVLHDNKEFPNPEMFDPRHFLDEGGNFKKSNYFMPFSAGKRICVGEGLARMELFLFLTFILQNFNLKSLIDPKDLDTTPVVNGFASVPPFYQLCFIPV
Outline: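 CYP2C19 P450-Glo, 1536-well qHTS. Cpd + enzyme/proluciferin substrate 10 min RT; + NADPH regen, 37C 1 h; stop with luciferin detection reagent, 20 min RT, luminescence (RLU). Pos ctrl ketoconazole.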
For `C[C@@H]1CN(C2CCC(C#N)(c3ccc(F)cc3)CC2)CC[C@]1(C(=O)O)c1ccccc1` (stereo not given in full), the Potency was “inactive”.
For `C[C@]1(O)CC[C@H]2[C@@H]3CCC4=CC(=O)CC[C@]4(C)[C@@]3(F)[C@@H](O)C[C@@]21C`, the Potency was 71.4 µM (active).
`COC(=O)C(C)Oc1ccc(Oc2ccc(Cl)cc2Cl)cc1` (stereo not given) was tested, and the Potency was 5.64 µM (active).
`O=C1OC(=O)C2C1C1(Cl)C(Cl)=C(Cl)C2(Cl)C1(Cl)Cl` (stereo not given) was tested, and the Potency was “inactive”.
In the case of `CC1=C(C(=O)Nc2ccccc2)S(=O)(=O)CCO1`, the Potency is reported as “inactive”.
With `COc1cc2c(cc1OC)[C@@]13CCN4CC5=CCO[C@H]6CC(=O)N2[C@H]1[C@H]6[C@H]5C[C@H]43` the Potency was “inactive”.
`N#Cc1c(Cl)cccc1Cl` was tested, and the Potency was “inactive”.
With `CCCSC(=O)Cl` the Potency was “inactive”.
For `OCCSCSCCO`, the Potency was “inactive”.
With `CCOC(=O)/C=C(C)/C=C/C[C@@H](C)CCCC(C)C` the Potency was 28.3 µM (active).
With `CCOP(=S)(OCC)SCSP(=S)(OCC)OCC` the Potency was 0.399 µM (active).
With `O=[N+]([O-])c1ccc2c3c(cccc13)CC2` the Potency was 35.6 µM (active).
`CC(N)=S` was tested, and the Potency was 71 µM (active).
`O=CNC(N1CCN(C(NC=O)C(Cl)(Cl)Cl)CC1)C(Cl)(Cl)Cl` (stereo not given) was tested, and the Potency was 7.96 µM (active).
For `CCCCP(CCCC)CCCC`, the Potency was 31.7 µM (active).
For `C=C(C)CN(CC)c1c([N+](=O)[O-])cc(C(F)(F)F)cc1[N+](=O)[O-]`, the Potency was 28.3 µM (active).
`CCN(CC)C(=O)[C@@H]1C=C2c3cccc4[nH]cc(c34)C[C@H]2N(C)C1` was tested, and the Potency was 165 µM (active).
`CCC(C)(C)c1cc(-n2nc3ccccc3n2)c(O)c(C(C)(C)CC)c1` was tested, and the Potency was 20.3 µM (active).
In the case of `CC(Cl)(Cl)[N+](=O)[O-]`, the Potency is reported as “inactive”.
With `O=C1OC(CCN2CCCCC2)OC1(c1ccccc1)c1ccccc1` (stereo not given) the Potency was 38.9 µM (active).
